The campaign covered roughly 98,000 compounds. About 880 (0.9%) were called active. Cut-off read from the data, not from the text of the source: active = inhibition above about 30%; inactive = the rest. Many of the other results were omitted from the sample, so actives are more common in it than they were.

The nature of the experiment: phenotypic screen on post-Golgi transport, primary screen (AID 739).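 Note: yeast cells grown in 1536-well plates; yeast grown about 18 h at 30C before absorbance read.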 To be noted: post-Golgi transport phenotypic cell assay; at 10 µM; active compounds read high.
As usually defined, the inhibition is the change of the read-out against control, counted positive when it falls. Take `N#Cc1nc(Cc2ccccc2)oc1NCCc1ccccc1`: the inhibition is 18.8% (inactive). As to `Cc1ccc(SCC(=O)c2sc(-c3ccccc3)nc2C)cc1`, the inhibition is -0.4% (inactive). The figure for `COc1ccc2c(Cl)c(C(=O)NCc3ccco3)sc2c1` is -10.7% (inactive). As to `COc1cc(OC)c(/C=N/NC(=O)c2ccc([N+](=O)[O-])cc2)cc1Br`, the inhibition is -4.41% (inactive). The figure for `CCCC(=O)Nc1ccc(Cl)c(NC(=O)c2ccc(Br)o2)c1` is 0.4% (inactive); for `Cc1nonc1NC(=O)c1ccccc1Br` it is -12.3% (inactive); for `CCOc1ccc(N(CC(=O)NC2CCCCCC2)S(=O)(=O)c2c(C)[nH]c(=O)[nH]c2=O)cc1` it is -2.87% (inactive). The figure for `COc1ccc(NC(=O)Nc2ccc3nc(C)c(C)nc3c2)cc1` is -7.69% (inactive). Turning to `CCCCCCC(=O)Nc1nc(C)c(-c2csc(Nc3cc(Cl)ccc3OC)n2)s1`, the inhibition is -2.77% (inactive).

In the case of `O=C(c1cccnc1NCc1ccccc1)N1CCOCC1`, the inhibition is -0.34% (inactive). In the case of `CCOc1cccc(C(=O)Nc2cccnc2)c1`, the inhibition is 31% (active). On to `Cn1cc(S(=O)(=O)N2CCC(Cc3ccccc3)CC2)c(=O)n(C)c1=O`, for which the inhibition was 7.01% (inactive). On to `Cc1cc(C)c2nc(NC(=O)C3CCCO3)sc2c1` (stereo unspecified), for which the inhibition is -4.03% (inactive). As for `O=C(Nc1ccccc1)OCc1cc(-c2ccc(Cl)cc2)on1`, the figure is -5.71% (inactive); as for `O=C(Nc1ccc(Cl)cc1)c1cc2nc(C3CC3)cc(C(F)(F)F)n2n1`, 12% (inactive). As for `Cc1ccc(C2(C(F)(F)F)N=C3Sc4cc(C)cc(C)c4N3C(=O)N2)cc1` (stereo unspecified), the figure is 90.2% (active); as for `CCN(CC)CCCNC(=O)CCc1ccccc1`, 3.7% (inactive); as for `CCCOn1c(-n2nc(C)cc2C)nc2ccccc2c1=O`, 2.91% (inactive). Take `CCC1(C)Cc2c(sc3nc(SC)nc(N)c23)CO1` (stereo unspecified): the inhibition was -2.83% (inactive).

Regarding `Cc1cc(C)c([N+](=O)[O-])cc1-c1ccc(/C=N/NC(=O)c2nonc2N)o1`, the inhibition is -6.17% (inactive). The figure for `CC(CNC(=O)c1ccc(Br)o1)NC(=O)c1ccc(Br)o1` (stereo unspecified) is 36.5% (active); for `O=C(O)CCN=C1CCc2ccccc2N1` it is 2.24% (inactive); for `COC(=O)Cc1cc(=O)oc2c(C)c(O)ccc12` it is -6.64% (inactive). For `O=C(COC(=O)c1ccccc1NC(=O)c1ccco1)Nc1ccc2c(c1)OC(F)(F)O2`, the inhibition was -2.04% (inactive).

In the case of `CCOc1ccc(NC(=O)CCS(=O)(=O)c2cccc3nsnc23)cc1`, the inhibition was -1.86% (inactive). The figure for `C=C(C)COc1ccc(-c2n[nH]c(C)c2-c2ccccc2OC)c(O)c1` is -7.36% (inactive); for `CCOc1ccccc1Oc1cn[nH]c1-c1ccc(OC)cc1O` it is 80.9% (active).

As to `Cc1cc(-c2ccc(/C=N/n3cnnc3)o2)c([N+](=O)[O-])cc1C`, the inhibition is 59.7% (active). On to `CCCc1cc(=O)[nH]c(SCC(=O)c2cc(C)n(CCC)c2C)n1`, for which the inhibition was -4.22% (inactive).

Consider `CCCc1noc2c1/C(=N\O)CCC2`, for which the inhibition is 13.6% (inactive). On to `CCN(CC)C(=O)CSc1nc2ccccc2n1CC(=O)N1CCN(c2ccccc2OC)CC1`, for which the inhibition is 11.2% (inactive). As for `O=C(CSc1nnc(-c2ccccc2)o1)N1CCOCC1`, the figure is 8.7% (inactive). For `Cc1cc([N+](=O)[O-])c(-c2ccc(/C=N/n3cnnc3)o2)cc1Cl`, the inhibition is 99.8% (active). As for `CCOc1ccccc1NC(=O)Nc1cc(OC)ccc1OC`, the figure is 1.32% (inactive); as for `Cc1ccc(C(=O)c2c(NC(=O)c3ccncc3)sc3c2CCCC3)cc1`, 97.2% (active). Turning to `Cc1ccc(CCN2CC(C(=O)O)CC2=O)cc1` (stereo unspecified), the inhibition was -4.77% (inactive).

Consider `COc1cc(/C=N/O)cc(Br)c1OS(=O)(=O)c1ccc(C)cc1`, for which the inhibition is 2.99% (inactive).

For the compound `CN1CCN(c2ccc(NC(=O)COc3ccc(Cl)cc3Cl)cc2)CC1`, the inhibition is 0.47% (inactive). Take `CCOC(=O)N1CCN(c2c(NCCCN3CCCC(C)C3)c(=O)c2=O)CC1` (stereo unspecified): the inhibition was 7.09% (inactive). Take `O=C(O)C1CCCN(S(=O)(=O)c2cccc3cccnc23)C1` (stereo unspecified): the inhibition is -3.64% (inactive).

Turning to `COc1cccc(-c2cc3nc4c(c(N5CCC6(CC5)OCCO6)n3n2)CCCC4)c1`, the inhibition is 45.5% (active). `CCN(CC(=O)NC1CCS(=O)(=O)C1)c1nc(-c2cccnc2)nc2ccccc12` (stereo unspecified): the inhibition is 3.37% (inactive). The figure for `O=S(=O)(c1ccc(F)cc1)n1ccc(-c2cnc(-c3ccccc3)s2)n1` is -10% (inactive).

For `O=S(=O)(c1cnccc1N1CCN(/N=C/c2ccc(Br)cc2)CC1)N1CCCCC1`, the inhibition is 49.6% (active). As for `O=C(CCC(=O)OCc1cccc(C(=O)Oc2ccccc2)c1)Nc1cccc2ccccc12`, the figure is -3.63% (inactive). As for `C=CCNC(=O)c1sc(SC)cc1-c1ccc(Cl)cc1`, the figure is 20% (inactive). As for `Cc1ccc(SC(=O)COc2ccc(C)c(C)c2)cc1`, the figure is 35.3% (active); as for `COC(=O)C1CCN(CC(N)=O)CC1`, 0% (inactive).

`Cc1cc2cc3c(cc2nc1SCC(=O)Nc1c(C)cccc1C)CCC3`: the inhibition was -0.36% (inactive). The figure for `O=C(Nc1cccc(Cl)c1)Nc1nnc(-c2ccccc2)o1` is -5.96% (inactive); for `N/C(=N\OC(=O)CCC1CCCCC1)c1ccccn1` it is 13.9% (inactive). The figure for `C=CCCC(=O)Nc1nc(C)c(-c2csc(Nc3ccc(Cl)cc3)n2)s1` is 12.8% (inactive); for `COc1ccc(C(=O)Nc2ncc3c(n2)-c2ccccc2CC3)cc1` it is 16.5% (inactive); for `O=C(NC(Nc1nc2ccc([N+](=O)[O-])cc2s1)(C(F)(F)F)C(F)(F)F)c1ccccc1` it is 102% (active). Consider `CCC(=O)c1ccc(OCC(O)CN2CC(C)OC(C)C2)cc1` (stereo unspecified), for which the inhibition was 2.21% (inactive).

On to `O=C(Nc1ccc(Cl)cc1)c1ccsn1`, for which the inhibition is 8.05% (inactive).

With `Cc1cc(C(=O)Nc2ccccc2N2CCOCC2)c2ccccc2n1`, the inhibition is -2.05% (inactive). The figure for `CCOc1cccc(C(=O)Nc2cnn(Cc3ccccc3)c2)c1` is 7.09% (inactive); for `COc1cccc(NC(=O)C2CCCN2C(=O)OCc2ccccc2)c1` (stereo unspecified) it is 32% (active); for `O=C(Nc1nnc(CCOCCOCCc2nnc(NC(=O)c3ccco3)s2)s1)c1ccco1` it is -30.3% (inactive).

With `Cc1ccc(NC(=O)COc2ccc(-n3ccnc3)cc2)cc1Cl`, the inhibition was 48.8% (active).

Take `CCn1c(/C=C/c2ccc([N+](=O)[O-])o2)nc2ccccc2c1=O`: the inhibition is 76.6% (active). The figure for `CC(C)C(=O)OCC(=O)Nc1ccc2c(c1)CCC2` is 7.4% (inactive). The figure for `O=C1c2cccc3cc(Br)cc(c23)C(=O)N1Nc1ccccc1` is -2.04% (inactive); for `FC(F)Oc1ccccc1C1CC(c2ccc(Br)s2)Nc2ncnn21` (stereo unspecified) it is 39.4% (active). The figure for `CCN1CCN(C(=O)c2cc3cc4ccc(OC)cc4nc3s2)CC1` is 1.48% (inactive). For the compound `CC(Oc1ccc2ccccc2c1)C(=O)NNC(=S)NC(=O)c1ccco1` (stereo unspecified), the inhibition was 43% (active). The figure for `c1ccc(-c2[nH]ncc2-c2nc3ccccc3[nH]2)cc1` is 11% (inactive); for `Cc1nn(CC(=O)Nc2nc3ccccc3s2)c(C)c1[N+](=O)[O-]` it is -1.92% (inactive).

On to `CC1CCN(CC(=O)c2c[nH]c3ccccc23)CC1`, for which the inhibition is 0% (inactive). As for `Cc1cc(C)cc(OCC(=O)Nc2nc3ccc([N+](=O)[O-])cc3s2)c1`, the figure is -4.35% (inactive); as for `COc1ccc2ccccc2c1CNCc1ccccn1`, 0.33% (inactive); as for `CC(CCc1ccccc1)NC(=O)c1ccc(Br)o1` (stereo unspecified), 2.83% (inactive). As to `Cc1cc(=O)oc2ccc(OCC(=O)O)cc12`, the inhibition was 2.48% (inactive).

As to `NC(=O)N1CCCC1C(=O)Nc1ccc(Cl)c(Cl)c1` (stereo unspecified), the inhibition was -3.91% (inactive). With `CNS(=O)(=O)c1cnccc1N1CCN(c2cccc(C)c2)CC1`, the inhibition was -3.21% (inactive).

Regarding `O=C(Nc1ccc2ccccc2c1)Nc1ccc2snnc2c1`, the inhibition was 96.1% (active).

Turning to `O=C1C=C(c2ccc(Cl)cc2)C(=O)N1Nc1ccccc1`, the inhibition was 106% (active). In the case of `NC(=NC(=O)c1ccccc1)N1CCOCC1`, the inhibition was -0.16% (inactive). As for `O=C(NCc1ccccc1)C1CCCN(S(=O)(=O)c2cccs2)C1` (stereo unspecified), the figure is 0% (inactive); as for `COC(=O)C(C(=O)Nc1cccc(C)n1)C1CCCCCC1` (stereo unspecified), -2.06% (inactive); as for `COc1ccc(-c2csc3nc(-c4ccccc4F)oc(=O)c23)cc1OC`, 6.4% (inactive). As for `CCOc1ccc(-c2c(C)n([O-])c3c([n+]2=O)CCCC3)cc1`, the figure is 0.66% (inactive); as for `O=C(OCc1cn(-c2ccc(Cl)c(Cl)c2)nn1)c1ccccc1Cl`, -1.94% (inactive). As for `COc1ccccc1CSc1nc2ccccc2[nH]1`, the figure is 1.93% (inactive); as for `CC(C)Cc1nc(N2CCOCC2)c(C#N)c2c1CCC2`, 35% (active); as for `OC(c1ccccc1)c1nccn1Cc1ccccc1` (stereo unspecified), -6.53% (inactive). As to `COc1ccc2c(c1)CCc1c(C(=O)Nc3c(C)n(C)n(-c4ccccc4)c3=O)noc1-2`, the inhibition was 3.19% (inactive). As for `COc1ccc(NC(=O)Nc2ccc3nsnc3c2)cc1`, the figure is -0.7% (inactive); as for `COc1ccc(CCNS(=O)(=O)c2ccc(Cl)s2)cc1OC`, -1.32% (inactive). As for `CCCCC(=O)Nc1nc(C)c(-c2csc(Nc3ccc(Cl)cc3)n2)s1`, the figure is 32.9% (active). The figure for `Cc1nc2cc(NC(=O)CSc3nc4c(C)cccc4cc3C#N)ccc2s1` is -0.17% (inactive); for `CCn1c2ccccc2c2cc(NC(=S)N3CCOCC3)ccc21` it is 8.17% (inactive); for `COC(=O)Nc1ncc(CN2CCCCC2)s1` it is -4.67% (inactive). As to `CC1=CC(C)(C)N(C(=O)CSc2nnc(-c3ccccc3)o2)c2ccc(C)cc21`, the inhibition is 101% (active). The figure for `O=C(NCC1CCCO1)c1ccc2ccccc2n1` (stereo unspecified) is -3.36% (inactive).

Values taken from PubChem BioAssay AID739 (SRMLSC, 2007).
